Measured values reported in PubChem BioAssay.
Inconclusive results are not listed. Calls of active or inactive are those of the source.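 Rule for the calls, unless noted: active = cell viability at or below a set limit in both duplicate runs, the limit being the all-compound median minus 4 SD (cut at about 23% in these data, passing the limit was not always enough); inconclusive = no clear call, values can overlap the other calls; inactive = the rest.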

Assays:
[1] = reducers of endogenous Her2 protein level, primary screen, SKBR3 breast tumor cells, AlphaScreen, ATP viability (AID 461;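 active = Her2 level under about 52% in both replicate screens, with viability over 70% of control, limit read from the data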;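 for Her2 level: lower value means less Her2 protein in the cells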;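 for viability: percent of carrier control wells set as 100% viability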); settings: 18-24 h, measured here: SKBR3 viability, ATP luminescence, at 10 µM
[2] = biological target: Receptor tyrosine-protein kinase erbB-2 (Homo sapiens) (UniProt P04626); assay: as above; settings: 18-24 h, at 10 µM, stronger effect = lower value
[3] = SK-BR-3 cell growth inhibitors, pilot screen, 24 h, human (AID 572;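 active = viability at or below 10% of carrier control in both of two separate runs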;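 note: compound exposure lasted between 18 and 24 h rather than exactly 24 h; 100% = carrier-treated control wells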); settings: SK-BR-3 viability, CellTiter-Glo luminescence, at 10 µM, stronger effect = lower value
[4] = HUVEC growth inhibition – cell-based, human, primary screen (AID 575;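 active = viability at or below 30% in both replicate assays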;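 note: 100% = median of untreated cell wells with 0.1% DMSO on each plate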); settings: HUVEC proliferation, CellTiter-Glo luminescence, 72 h; at 10 µM; stronger effect = lower value
[5] = growth inhibitors of H69AR lung tumor, primary screen, human, duplicate replicates (AID 580;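 active = viability at or under a set limit in both replicates, limit being median viability minus 3 SD, cut at about 48% in these data, passing the limit was not always enough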;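 note: 100% = mean luminescence of untreated wells and 0% = no signal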); settings: H69AR lung tumor cells viability, ATP luminescence, 72 h; at 10 µM; stronger effect = lower value
[6] = reversal of MRP1-mediated doxorubicin resistance, pilot screen, H69AR cells, doxorubicin co-treatment (AID 601;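 active = viability loss from added drug above about 55%, and viability with drug at most 40%, in both replicates, limit read from the data, passing the limit was not always enough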); settings: CellTiter-Glo, 72 h, at 10 µM; for differential viability (reversal): stronger effect = higher value
[7] = 384-well plate pilot, post-Golgi transport modulator project, inhibition of yeast transport mutant growth (AID 636; in the data active = inhibition above about 31%); settings: absorbance 615 nm, about 18 h, stronger effect = higher value
[8] = growth suppression of yeast trafficking mutant, preliminary HTS, modulators of trafficking downstream of Golgi apparatus project, 1536-format plate, OD 615 nm (AID 637; in the data active = inhibition above about 30%); settings: yeast transport mutant growth, absorbance 615 nm, 18 h; stronger effect = higher value
[9] = OD615 S. cerevisiae growth inhibition, permissive medium, pilot counter-assay, permissive growth control for S. cerevisiae lifespan shortening project (AID 705;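 active = growth inhibition above 25% in both replicates, a cutoff set 3 SD above the mean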); settings: OD615, 24 h, at 10 µM, stronger effect = higher value
[10] = Restrictive medium S. cerevisiae growth inhibition, OD615, pilot screen of yeast lifespan reduction project, restrictive growth control (AID 706;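 active = growth inhibition above a set limit, 3 SD over mean compound inhibition, in both replicates, cut at about 43% in these data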;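 note: modified DeaD lifespan yeast strain shifted to restrictive glucose medium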); settings: OD615, 48 h, at 10 µM, stronger effect = higher value
[11] = viability gain of MRP-1-high H69AR cells under doxorubicin, pilot screen, MRP-1 activator project, CellTiter-Glo, duplicate (AID 807;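 active = viability increase at or above a cutoff of the median across tested compounds plus 3 SD, cut at about 8.5% in these data, passing the limit was not always enough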;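 note: compound pretreatment 18-22 h then 72 h combined with doxorubicin; 0% = doxorubicin alone and 100% = vehicle without doxorubicin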); settings: H69AR viability with doxorubicin, CellTiter-Glo luminescence; at 10 µM; stronger effect = higher value
[12] = growth suppression of beta-catenin knockout HCT116, pilot screen, human colon tumor cells (AID 823); settings: CellTiter-Glo, 60 h, at 10 µM, stronger effect = lower value;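 note: 0% = wells killed by 20 µM Hyamine and 100% = untreated DMSO cell wells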
[13] = growth suppression of PTEN-deleted HCT116, pilot screen, cell-based, HCT116 clonal line, CellTiter-Glo (AID 824;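 active = viability at or below 27.92% in each of two runs, the all-compound median minus 4 SD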;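 note: 0% = 20 µM Hyamine control and 100% = vehicle cell control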); settings: 60 h, at 10 µM, stronger effect = lower value
[14] = inhibitors of the yeast RAM network, pilot screen, dse1pr::URA3 reporter, 5-FOA selection (AID 869;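 active = inhibition over a set limit, the all-compound mean plus 3 SD, in both replicate runs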;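 note: 0% = DMSO wells with no growth and 100% = 10 µM 1-NA-PP1 with full growth; RAM network block rescues cells from 5-FOA so hits raise OD615 growth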); settings: S. cerevisiae dse1pr::URA3 5-FOA growth, OD615, 2 d; at 10 µM; stronger effect = higher value; strain carries analog-sensitive mutant Cbk1 kinase
[15] = RAM signaling pathway blockade in yeast – S. cerevisiae, Pdr1DBD-CYC8 efflux-inhibited sensitized strain, primary screen (AID 1298;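 active = RAM network inhibition above 8.4% in each of two replicates, 3 SD over the compound average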;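 note: 0% = DMSO untreated cells without growth and 100% = 10 µM 1-NA-PP1 full growth; higher means more yeast growth rescued from 5-FOA killing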); settings: S. cerevisiae cbk1-as DSE1-URA3 strain, 5-FOA growth OD615, 2 d; at 50 µM; stronger effect = higher value
[16] = H69AR cells + 2 uM doxorubicin, measured here: viability with 2 uM doxorubicin, stronger effect = lower value
[17] = H69AR cells, compound alone cytotoxicity

Chain of Receptor tyrosine-protein kinase erbB-2 (Homo sapiens) (P04626 whole entry, looked up): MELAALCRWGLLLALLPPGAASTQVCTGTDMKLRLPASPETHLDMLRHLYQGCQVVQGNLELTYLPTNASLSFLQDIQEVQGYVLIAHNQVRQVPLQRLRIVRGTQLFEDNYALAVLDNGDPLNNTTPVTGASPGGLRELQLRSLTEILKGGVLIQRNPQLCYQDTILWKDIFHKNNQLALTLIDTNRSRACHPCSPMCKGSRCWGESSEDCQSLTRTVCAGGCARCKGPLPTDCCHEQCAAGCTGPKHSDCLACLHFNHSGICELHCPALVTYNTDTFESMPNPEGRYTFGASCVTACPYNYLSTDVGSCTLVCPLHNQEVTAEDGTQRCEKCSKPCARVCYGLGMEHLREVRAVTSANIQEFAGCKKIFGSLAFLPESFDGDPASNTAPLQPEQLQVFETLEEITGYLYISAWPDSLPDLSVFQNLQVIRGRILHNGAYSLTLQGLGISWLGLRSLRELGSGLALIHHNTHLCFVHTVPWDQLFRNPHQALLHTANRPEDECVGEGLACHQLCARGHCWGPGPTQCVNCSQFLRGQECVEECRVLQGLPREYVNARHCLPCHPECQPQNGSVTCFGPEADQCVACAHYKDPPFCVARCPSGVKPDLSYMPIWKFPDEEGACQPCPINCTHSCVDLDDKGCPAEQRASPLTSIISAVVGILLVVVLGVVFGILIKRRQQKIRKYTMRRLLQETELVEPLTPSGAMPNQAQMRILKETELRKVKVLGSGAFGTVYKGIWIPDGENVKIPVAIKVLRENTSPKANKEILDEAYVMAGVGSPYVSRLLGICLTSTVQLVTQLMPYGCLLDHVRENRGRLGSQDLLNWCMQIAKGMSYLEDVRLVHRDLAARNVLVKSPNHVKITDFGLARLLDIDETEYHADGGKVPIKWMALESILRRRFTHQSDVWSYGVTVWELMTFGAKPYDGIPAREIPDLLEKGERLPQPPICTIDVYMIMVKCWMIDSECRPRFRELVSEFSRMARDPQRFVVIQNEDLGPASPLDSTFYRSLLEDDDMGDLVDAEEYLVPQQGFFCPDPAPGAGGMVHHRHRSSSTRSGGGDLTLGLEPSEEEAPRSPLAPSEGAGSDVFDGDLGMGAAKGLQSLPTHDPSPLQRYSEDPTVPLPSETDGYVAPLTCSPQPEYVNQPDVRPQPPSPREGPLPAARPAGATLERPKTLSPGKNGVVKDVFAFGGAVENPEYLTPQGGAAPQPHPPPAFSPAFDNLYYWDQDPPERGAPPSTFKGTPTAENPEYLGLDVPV

Row | SMILES | viability [1] | Her2 level [2] | viability [3] | viability [4] | viability [5] | differential viability (reversal) ([6]; H69AR cells + 2 uM doxorubicin) | viability [6, 16] | viability [6, 17] | inhibition [7] | inhibition [8] | growth inhibition [9] | growth inhibition [10] | viability increase [11] | viability [12] | viability [13] | inhibition [14] | RAM network inhibition [15]
1 | O=C(Nc1ccncc1)c1cccc(F)c1 | 103% | 130% (inactive) | 103% (inactive) | 91.5% (inactive) | 92% (inactive) | -0.005% (inactive) | 92% | 92% | -3.08% (inactive) | -2.33% (inactive) | -5.12% (inactive) | 3.45% (inactive) | -1.19% (inactive) | 98.4% (inactive) | 91.4% (inactive) | -0.02% (inactive) | 2.86% (inactive)
2 | CC(=O)NC(C)c1nc2ccccc2n1C(C)C (stereo not given) | 90% | 106% (inactive) | 90% (inactive) | 88.1% (inactive) | 93.9% (inactive) | 12.4% (inactive) | 81.5% | 93.9% | -2.8% (inactive) | -2% (inactive) | -5.54% (inactive) | -15.8% (inactive) | -2.65% (inactive) | 84.8% (inactive) | 90% (inactive) | 3.16% (inactive) | -0.31% (inactive)
3 | N#C/C(C(=O)N1CCOCC1)=C1/SC=C(c2ccccc2)N1c1ccccc1 | 102% | 92% (inactive) | 102% (inactive) | 107% (inactive) | 96.1% (inactive) | 4.83% (inactive) | 91.3% | 96.1% | -7.57% (inactive) | 1.67% (inactive) | -1.56% (inactive) | -17.9% (inactive) | -1.27% (inactive) | 96.6% (inactive) | 95% (inactive) | 2.57% (inactive) | 1.55% (inactive)
4 | CCN(CC)C1CCCCC1NS(=O)(=O)c1ccc(Cl)cc1 (stereo not given) | 104% | 116% (inactive) | 104% (inactive) | 90.8% (inactive) | 101% (inactive) | 13.1% (inactive) | 87.8% | 101% | -3.6% (inactive) | 3.28% (inactive) | -12% (inactive) | -3.99% (inactive) | -1.53% (inactive) | 86.5% (inactive) | 92.6% (inactive) | 1.03% (inactive) | 5.81% (inactive)
5 | O=C(Nn1cnnc1)C1Cc2ccccc2CN1S(=O)(=O)c1ccc(F)cc1 (stereo not given) | 112% | 97% (inactive) | 112% (inactive) | 90.4% (inactive) | 97.2% (inactive) | -1.64% (inactive) | 98.8% | 97.2% | -5.95% (inactive) | 4.75% (inactive) | -1.04% (inactive) | 5.43% (inactive) | 0.15% (inactive) | 101% (inactive) | 102% (inactive) | 0.38% (inactive) | 4.84% (inactive)
6 | COc1cc(OC)c2c(c1)OC(c1ccc(OC)c(OC)c1)C(O)C2=O (stereo not given) | 90.5% | 79% (inactive) | 90.5% (inactive) | 112% (inactive) | 90.9% (inactive) | 12.9% (inactive) | 78% | 90.9% | -2.67% (inactive) | 0.82% (inactive) | -13.6% (inactive) | -14.9% (inactive) | -1.91% (inactive) | 101% (inactive) | 100% (inactive) | 2.65% (inactive) | 2.25% (inactive)
7 | O=C(c1ccc(=O)[nH]c1)N(Cc1ccco1)C1(C(=O)NC2CCCC2)CCCCC1 | 102% | 99.5% (inactive) | 102% (inactive) | 102% (inactive) | 104% (inactive) | 11.9% (inactive) | 91.7% | 104% | -7.81% (inactive) | -3.17% (inactive) | 2.31% (inactive) | -5.5% (inactive) | -2% (inactive) | 98.6% (inactive) | 100% (inactive) | -0.16% (inactive) | 1.35% (inactive)
8 | COc1ccc(-n2c(Cc3cccn3C)nnc2SCC(N)=O)cc1 | 94.5% | 95% (inactive) | 94.5% (inactive) | 112% (inactive) | 97.5% (inactive) | 2.7% (inactive) | 94.8% | 97.5% | 0.64% (inactive) | -3.5% (inactive) | 8.68% (inactive) | 5.57% (inactive) | -2.07% (inactive) | 97.6% (inactive) | 94.4% (inactive) | 1.42% (inactive) | 0.63% (inactive)
9 | CCCOC(=O)C1C2C=CC3(CN(c4cccc(Cl)c4)C(=O)C13)O2 (stereo not given) | 102% | 85% (inactive) | 102% (inactive) | 90.4% (inactive) | 83% (inactive) | -10.8% (inactive) | 93.8% | 83% | -2.93% (inactive) | -0.16% (inactive) | -4.19% (inactive) | -9.97% (inactive) | -2.05% (inactive) | 101% (inactive) | 97.4% (inactive) | -0.245% (inactive) | 3.71% (inactive)
10 | Cc1ccc2cc(CCNC(=O)C(C)C)c(=O)[nH]c2c1C | 87.5% | 102% (inactive) | 87.5% (inactive) | 99.4% (inactive) | 99% (inactive) | 6.72% (inactive) | 92.3% | 99% | -4.8% (inactive) | -1% (inactive) | -15.2% (inactive) | -19.7% (inactive) | -0.61% (inactive) | 105% (inactive) | 99.1% (inactive) | 1.52% (inactive) | 6.36% (inactive)
11 | Brc1ccccc1-c1nc(-c2ccccc2)no1 | 88% | 84.5% (inactive) | 88% (inactive) | 89.1% (inactive) | 74.3% (inactive) | -8.99% (inactive) | 83.3% | 74.3% | -2.6% (inactive) | -8% (inactive) | -7.54% (inactive) | 8.43% (inactive) | -5.68% (inactive) | 72% (inactive) | 70.6% (inactive) | 0.565% (inactive) | 3.53% (inactive)
12 | CCCCCn1c(CCNC(=O)CCC)nc2ccccc21 | 96.5% | 102% (inactive) | 96.5% (inactive) | 79.6% (inactive) | 87.4% (inactive) | 5.08% (inactive) | 82.4% | 87.4% | -4.67% (inactive) | 1.17% (inactive) | -0.135% (inactive) | -11.5% (inactive) | -1.41% (inactive) | 94% (inactive) | 87.2% (inactive) | 1.89% (inactive) | 2.6% (inactive)
13 | O=C(CCn1c(=O)oc2ccccc21)NCc1ccco1 | 106% | 115% (inactive) | 106% (inactive) | 89.9% (inactive) | 91% (inactive) | 10% (inactive) | 81% | 91% | -3.47% (inactive) | -5.17% (inactive) | -2.37% (inactive) | -2.52% (inactive) | -1.66% (inactive) | 102% (inactive) | 99.4% (inactive) | 2.08% (inactive) | 2.93% (inactive)
14 | Cc1nc2ccccn2c1/C(O)=C1\C(=O)C(=O)N(CCCN(C)C)C1c1ccc(F)cc1 (stereo not given) | 89% | 91% (inactive) | 89% (inactive) | 94.4% (inactive) | 90.8% (inactive) | -13.7% (inactive) | 105% | 90.8% | 0.4% (inactive) | 3.11% (inactive) | -6.91% (inactive) | -14% (inactive) | -2.7% (inactive) | 104% (inactive) | 88.1% (inactive) | 0.255% (inactive) | -2.2% (inactive)
15 | CCCC(=O)N1CC(=O)Nc2ccc(C)cc2C1c1ccc(F)cc1 (stereo not given) | 86% | 101% (inactive) | 86% (inactive) | 79.9% (inactive) | 97.4% (inactive) | 20.3% (inactive) | 77.1% | 97.4% | -2% (inactive) | 0.16% (inactive) | -8.09% (inactive) | -8.8% (inactive) | -3.73% (inactive) | 82.2% (inactive) | 84.2% (inactive) | 1.42% (inactive) | 2.82% (inactive)
16 | O=C1CC(c2cccnc2)c2cc3c(cc2N1)OCO3 (stereo not given) | 99.5% | 108% (inactive) | 99.5% (inactive) | 88.7% (inactive) | 104% (inactive) | 18.4% (inactive) | 85.7% | 104% | -0.13% (inactive) | -9.18% (inactive) | -2.55% (inactive) | 1.1% (inactive) | -1.75% (inactive) | 105% (inactive) | 99.8% (inactive) | 1.17% (inactive) | 0.51% (inactive)
17 | CCOC(=O)N1CCN(c2cc(=O)n(-c3cccc(Br)c3)c(=O)[nH]2)CC1 | 99.5% | 108% (inactive) | 99.5% (inactive) | 94.4% (inactive) | 103% (inactive) | 17.2% (inactive) | 85.5% | 103% | -3.2% (inactive) | -1.8% (inactive) | -9.72% (inactive) | -24.3% (inactive) | -2.79% (inactive) | 108% (inactive) | 93.5% (inactive) | 3.14% (inactive) | 3.07% (inactive)
18 | CC1(C)CC(=O)C(C=NCCO)=C(O)C1 | 100% | 97.5% (inactive) | 100% (inactive) | 113% (inactive) | 91.2% (inactive) | 2.35% (inactive) | 88.9% | 91.2% | -6.08% (inactive) | 5.83% (inactive) | 5.08% (inactive) | -3.12% (inactive) | 1.5% (inactive) | 102% (inactive) | 101% (inactive) | 1.19% (inactive) | 2.26% (inactive)
19 | C=CCn1c(SCc2cccc(C#N)c2)nnc1-c1ccccc1O | 86.5% | 102% (inactive) | 86.5% (inactive) | 85.9% (inactive) | 92.4% (inactive) | 0.595% (inactive) | 91.8% | 92.4% | -4.4% (inactive) | -1.5% (inactive) | 4.16% (inactive) | 3.15% (inactive) | -4.01% (inactive) | 96.2% (inactive) | 88.4% (inactive) | 2.62% (inactive) | 8.45% (inactive)
20 | CC1CCC(NC(=O)C2(C)CCC(=O)N2Cc2cccnc2)CC1 (stereo not given) | 97% | 114% (inactive) | 97% (inactive) | 102% (inactive) | 78.6% (inactive) | -8.95% (inactive) | 87.5% | 78.6% | 2.18% (inactive) | -5.17% (inactive) | -12.3% (inactive) | -10.1% (inactive) | 1.23% (inactive) | 107% (inactive) | 98.3% (inactive) | 0.41% (inactive) | 1.87% (inactive)
